Experimental data from PubChem BioAssay (EPA / NIEHS).
Results filed as inconclusive are left out. Calls of active or inactive are those of the source. The calls were made as follows: active = hit-call score of the fitted dose curve at least 0.9, where 1 is the maximum; inconclusive = response in the unintended direction; inactive = score below 0.9.

How the values were obtained:
[1] = biological target: human Peroxisome Proliferator-activated Receptor alpha (PPARa), PPARA (gene 5465) (UniProt Q07869); test: ATG_PPARa_TRANS: Attagene TRANS-FACTORIAL HepG2 Assay for human Peroxisome Proliferator-activated Receptor alpha (PPARa) (AID 2283001);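 as to AC50: potency for gain of reporter signal over DMSO so agonist or activator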
How it was run: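 HepG2 cells transiently transfected with multiplexed GAL4-UAS reporters driven by exogenous chimeric NR-Gal4 proteins; reporter mRNA measured after 24 h dosing. Read-out by RT-PCR, 6-FAM labelling, HpaI digestion and capillary electrophoresis; gain of signal versus DMSO.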

[2] = biological target: Peroxisome proliferator-activated receptor gamma (Homo sapiens) (UniProt P37231); test: ATG_PPARg_TRANS: Attagene TRANS-FACTORIAL HepG2 Assay for human Peroxisome Proliferator-activated Receptor-gamma (PPARg) (AID 2283007)
How it was run: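 Twenty-four hours after chemical dosing of transiently transfected HepG2 cells, isolated RNA was converted to cDNA, reporter sequences amplified and 6-FAM-labelled, then HpaI-digested and analysed by capillary electrophoresis. Signal increase against DMSO was fitted.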

[3] = biological target: Nuclear receptor subfamily 1 group I member 2 (Homo sapiens) (UniProt O75469); test: ATG_PXR_TRANS: Attagene TRANS-FACTORIAL HepG2 Assay for human Pregnane X Receptor (PXR) (AID 2283008)
How it was run: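 Read-out is fluorescence of labelled reporter cDNA fragments separated by capillary electrophoresis after RT-PCR and HpaI digestion. Source: HepG2 cells carrying PXR-GAL4/UAS reporter constructs, treated 24 h; activity fitted upward relative to DMSO.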

[4] = biological target: human RAR-related Orphan Receptor gamma (RORg), RORC (gene 6097) (UniProt P51449); test: ATG_RORg_TRANS: Attagene TRANS-FACTORIAL HepG2 Assay for human RAR-related Orphan Receptor gamma (RORg) (AID 2283011)
How it was run: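 Transient MRTU transfection of HepG2 (TRANS format, exogenous NR-Gal4 chimera). 24 h dosing. Total RNA → oligo(dT) RT → PCR → 6-FAM labelling → HpaI cut → CE. Gain vs DMSO.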

[5] = biological target: human Retinoid X Receptor beta (RXRb), RXRB (gene 6257) (UniProt P28702); test: ATG_RXRb_TRANS: Attagene TRANS-FACTORIAL HepG2 Assay for human Retinoid X Receptor beta (RXRb) (AID 2283013)
How it was run: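 HepG2 cells were transiently transfected with multiplexed GAL4-UAS reporters and a chimeric RXRb-Gal4 construct, then exposed for 24 h. Reporter mRNA was quantified by RT-PCR, FAM labeling, HpaI digestion and capillary electrophoresis; gain of signal was scored against DMSO.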

[6] = biological target: Retinoic acid receptor RXR-alpha (Homo sapiens) (UniProt P19793); test: ATG_RXRa_TRANS: Attagene TRANS-FACTORIAL HepG2 Assay for human Retinoid X Receptor alpha (RXRa) (AID 2283012)
How it was run: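 HepG2 cells transiently transfected with GAL4-UAS reporter units and chimeric RXRa-Gal4 protein, treated 24 h. Reporter mRNA measured by RT-PCR, fluorescent labelling, HpaI digestion and capillary electrophoresis. Induction fitted against DMSO.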

[7] = biological target: human RAR-related Orphan Receptor beta (RORb), RORB (gene 6096) (UniProt Q92753); test: ATG_RORb_TRANS: Attagene TRANS-FACTORIAL HepG2 Assay for human RAR-related Orphan Receptor beta (RORb) (AID 2283010)
How it was run: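 HepG2 cells transiently transfected with GAL4-UAS reporter units expressing chimeric NR-Gal4 protein; reporter mRNA measured 24 h after dosing by RT-PCR, 6-FAM labelling and capillary electrophoresis. Gain-of-signal fitted relative to DMSO baseline.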

[8] = biological target: human Thyroid Receptor alpha (THRa1), THRA (gene 7067) (UniProt P10827); test: ATG_THRa1_TRANS: Attagene TRANS-FACTORIAL HepG2 Assay for human Thyroid Receptor alpha (THRa1) (AID 2283014)
How it was run: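 Transient HepG2 transfection, NR-Gal4 chimera driving GAL4-UAS reporters; 24 h compound exposure; total RNA, oligo(dT) RT, PCR, fluorescent primer extension, capillary electrophoresis. Upward direction vs DMSO control.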

Measured: AC50

human RAR-related Orphan Receptor beta (RORb), RORB (gene 6096), sequence (Q92753 whole entry, looked up, the tested form may be a part): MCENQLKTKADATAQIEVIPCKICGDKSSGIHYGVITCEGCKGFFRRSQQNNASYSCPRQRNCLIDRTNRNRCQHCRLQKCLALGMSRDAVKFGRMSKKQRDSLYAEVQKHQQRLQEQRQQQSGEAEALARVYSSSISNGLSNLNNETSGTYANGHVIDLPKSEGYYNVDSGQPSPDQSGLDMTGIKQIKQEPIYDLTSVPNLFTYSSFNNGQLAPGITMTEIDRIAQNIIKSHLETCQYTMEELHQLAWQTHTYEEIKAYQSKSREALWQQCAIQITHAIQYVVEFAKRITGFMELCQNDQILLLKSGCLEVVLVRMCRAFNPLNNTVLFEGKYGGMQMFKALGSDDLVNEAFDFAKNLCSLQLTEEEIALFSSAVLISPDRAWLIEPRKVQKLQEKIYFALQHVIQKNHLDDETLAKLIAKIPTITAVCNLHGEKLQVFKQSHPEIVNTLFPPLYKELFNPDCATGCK
Retinoic acid receptor RXR-alpha (Homo sapiens), sequence (P19793 whole entry, looked up, the tested form may be a part): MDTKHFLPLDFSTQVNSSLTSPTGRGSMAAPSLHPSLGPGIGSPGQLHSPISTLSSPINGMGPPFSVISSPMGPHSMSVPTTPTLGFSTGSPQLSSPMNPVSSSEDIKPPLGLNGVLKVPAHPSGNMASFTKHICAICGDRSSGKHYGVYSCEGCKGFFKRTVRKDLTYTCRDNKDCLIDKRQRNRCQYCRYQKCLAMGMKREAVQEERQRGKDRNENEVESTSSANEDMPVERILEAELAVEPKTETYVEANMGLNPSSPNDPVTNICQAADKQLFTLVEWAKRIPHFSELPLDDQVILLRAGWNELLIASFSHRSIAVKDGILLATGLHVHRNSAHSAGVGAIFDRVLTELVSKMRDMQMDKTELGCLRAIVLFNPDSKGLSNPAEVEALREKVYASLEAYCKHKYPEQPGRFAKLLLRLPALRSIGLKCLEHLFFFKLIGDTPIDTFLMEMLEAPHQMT
Nuclear receptor subfamily 1 group I member 2 (Homo sapiens), sequence (O75469 whole entry, looked up, the tested form may be a part): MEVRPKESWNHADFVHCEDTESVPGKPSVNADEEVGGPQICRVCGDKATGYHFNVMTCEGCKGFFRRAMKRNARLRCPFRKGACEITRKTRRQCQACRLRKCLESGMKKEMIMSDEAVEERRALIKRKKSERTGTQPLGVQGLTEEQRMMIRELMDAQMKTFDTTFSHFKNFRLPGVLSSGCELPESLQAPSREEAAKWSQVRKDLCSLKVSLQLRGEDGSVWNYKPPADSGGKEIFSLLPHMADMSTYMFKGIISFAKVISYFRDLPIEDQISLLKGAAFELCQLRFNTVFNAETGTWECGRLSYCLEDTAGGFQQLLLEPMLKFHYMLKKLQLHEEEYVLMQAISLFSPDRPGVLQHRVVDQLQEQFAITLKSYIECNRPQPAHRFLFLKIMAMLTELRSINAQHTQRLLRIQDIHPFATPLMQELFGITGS
human Retinoid X Receptor beta (RXRb), RXRB (gene 6257), sequence (P28702 whole entry, looked up, the tested form may be a part): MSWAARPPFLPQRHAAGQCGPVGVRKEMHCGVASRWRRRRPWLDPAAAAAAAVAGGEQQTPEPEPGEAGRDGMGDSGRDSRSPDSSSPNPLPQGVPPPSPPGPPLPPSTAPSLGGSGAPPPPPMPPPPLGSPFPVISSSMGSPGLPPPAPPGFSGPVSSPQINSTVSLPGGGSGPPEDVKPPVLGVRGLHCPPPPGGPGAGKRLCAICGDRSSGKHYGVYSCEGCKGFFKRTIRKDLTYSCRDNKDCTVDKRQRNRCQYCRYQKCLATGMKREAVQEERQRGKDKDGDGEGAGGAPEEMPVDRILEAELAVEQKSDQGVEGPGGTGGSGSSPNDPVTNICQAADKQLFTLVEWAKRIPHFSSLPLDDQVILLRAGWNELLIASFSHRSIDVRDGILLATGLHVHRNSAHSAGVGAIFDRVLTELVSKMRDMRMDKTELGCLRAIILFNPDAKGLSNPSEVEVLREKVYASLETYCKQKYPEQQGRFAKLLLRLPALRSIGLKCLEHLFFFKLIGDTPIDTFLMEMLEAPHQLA
human Peroxisome Proliferator-activated Receptor alpha (PPARa), PPARA (gene 5465), sequence (Q07869 whole entry, looked up, the tested form may be a part): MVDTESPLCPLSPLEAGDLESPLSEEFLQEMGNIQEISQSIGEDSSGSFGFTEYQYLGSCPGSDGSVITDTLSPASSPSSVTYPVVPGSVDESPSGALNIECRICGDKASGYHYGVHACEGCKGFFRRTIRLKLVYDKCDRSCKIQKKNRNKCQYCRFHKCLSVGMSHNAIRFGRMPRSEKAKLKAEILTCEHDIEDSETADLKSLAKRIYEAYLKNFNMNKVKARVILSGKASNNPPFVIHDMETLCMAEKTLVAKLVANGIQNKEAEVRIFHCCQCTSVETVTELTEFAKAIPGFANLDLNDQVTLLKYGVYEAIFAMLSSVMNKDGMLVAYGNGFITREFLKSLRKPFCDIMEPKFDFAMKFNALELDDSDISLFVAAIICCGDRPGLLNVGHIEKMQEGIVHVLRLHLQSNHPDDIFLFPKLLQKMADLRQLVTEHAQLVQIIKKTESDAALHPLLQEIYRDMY
human RAR-related Orphan Receptor gamma (RORg), RORC (gene 6097), sequence (P51449 whole entry, looked up, the tested form may be a part): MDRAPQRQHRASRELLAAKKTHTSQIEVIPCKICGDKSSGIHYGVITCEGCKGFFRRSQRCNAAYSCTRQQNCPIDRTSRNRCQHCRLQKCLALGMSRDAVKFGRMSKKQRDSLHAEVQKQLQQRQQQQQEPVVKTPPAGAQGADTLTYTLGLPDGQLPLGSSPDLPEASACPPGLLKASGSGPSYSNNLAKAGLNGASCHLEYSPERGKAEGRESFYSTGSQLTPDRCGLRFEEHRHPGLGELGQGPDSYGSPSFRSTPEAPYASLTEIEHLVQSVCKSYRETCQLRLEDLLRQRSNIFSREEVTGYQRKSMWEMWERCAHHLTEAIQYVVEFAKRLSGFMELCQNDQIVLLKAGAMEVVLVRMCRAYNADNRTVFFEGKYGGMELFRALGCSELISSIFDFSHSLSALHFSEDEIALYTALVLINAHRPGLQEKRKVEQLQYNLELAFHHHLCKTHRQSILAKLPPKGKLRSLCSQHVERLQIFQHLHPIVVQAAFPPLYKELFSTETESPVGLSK
Peroxisome proliferator-activated receptor gamma (Homo sapiens), sequence (P37231 whole entry, looked up): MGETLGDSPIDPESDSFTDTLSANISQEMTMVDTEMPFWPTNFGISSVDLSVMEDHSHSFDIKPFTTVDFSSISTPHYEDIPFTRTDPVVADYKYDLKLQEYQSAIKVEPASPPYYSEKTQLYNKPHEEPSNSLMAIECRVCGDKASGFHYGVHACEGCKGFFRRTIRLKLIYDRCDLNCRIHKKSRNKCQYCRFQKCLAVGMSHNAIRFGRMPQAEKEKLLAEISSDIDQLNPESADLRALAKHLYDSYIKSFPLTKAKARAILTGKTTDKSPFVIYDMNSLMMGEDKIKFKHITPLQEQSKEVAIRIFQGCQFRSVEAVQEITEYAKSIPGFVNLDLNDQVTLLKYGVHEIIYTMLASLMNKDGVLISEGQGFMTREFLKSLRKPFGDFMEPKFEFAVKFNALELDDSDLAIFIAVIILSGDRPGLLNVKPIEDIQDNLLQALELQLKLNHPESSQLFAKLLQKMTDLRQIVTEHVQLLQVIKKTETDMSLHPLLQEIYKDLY
human Thyroid Receptor alpha (THRa1), THRA (gene 7067), sequence (P10827 whole entry, looked up, the tested form may be a part): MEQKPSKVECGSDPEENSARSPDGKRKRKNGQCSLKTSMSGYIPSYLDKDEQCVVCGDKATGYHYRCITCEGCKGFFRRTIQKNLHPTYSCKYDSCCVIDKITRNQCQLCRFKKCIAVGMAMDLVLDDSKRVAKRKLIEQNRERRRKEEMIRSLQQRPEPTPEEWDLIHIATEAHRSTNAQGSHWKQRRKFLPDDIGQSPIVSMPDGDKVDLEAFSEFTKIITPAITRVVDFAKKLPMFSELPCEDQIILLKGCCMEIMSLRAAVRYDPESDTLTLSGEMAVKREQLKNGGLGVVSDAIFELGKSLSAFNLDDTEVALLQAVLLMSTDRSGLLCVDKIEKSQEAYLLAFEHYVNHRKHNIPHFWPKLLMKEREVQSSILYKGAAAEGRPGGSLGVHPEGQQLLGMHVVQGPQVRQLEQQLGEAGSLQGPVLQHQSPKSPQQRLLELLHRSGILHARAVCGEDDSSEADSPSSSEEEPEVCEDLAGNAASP

CCCCCC(=O)OCCc1ccccc1
inactive: [1] | [2] | [3] | [4] | [5]

CCC(=O)/C=C/C1C(C)=CCCC1(C)C (centres undefined)
active: [2] 21.4 µM | [3] 3.77 µM | [5] 34.7 µM
inactive: [1] | [6]

C=C(C)C(=O)OCCOC(=O)CC(C)=O
inactive: [1] | [2] | [3] | [7] | [5]

C=C(C)C1CCC(C)CC1O (centres undefined)
inactive: [1] | [2] | [3] | [6]

CCc1ccc(C=O)cc1
inactive: [1] | [2] | [3] | [6] | [5]

CC(C)=CCCC(C)CC=O (centres undefined)
inactive: [1] | [2] | [3] | [5] | [8]

C=CC(=O)OCCn1c(=O)n(CCOC(=O)C=C)c(=O)n(CCOC(=O)C=C)c1=O
inactive: [3] | [4] | [6] | [8]
active: [1] 8.62 µM | [2] 8.83 µM

CCCCCCCCCCCCCC(=O)O
inactive: [2] | [3] | [6]
active: [1] 27.9 µM | [5] 69.7 µM

CCCCc1ccc(N)cc1
active: [1] 38.7 µM
inactive: [2] | [3] | [7] | [6]

Cc1ccccc1C=O
inactive: [1] | [2] | [5]

COc1cc2ncnc(Nc3cccc(Cl)c3)c2cc1OC
inactive: [1] | [2] | [3] | [6] | [8]

O=C1O[C@@H]2[C@@H](O)[C@H](O)O[C@@H]2[C@H]1O
inactive: [1] | [2] | [3] | [5]

O=C(O)CCCCC1CCSS1 (centres undefined)
inactive: [1] | [2] | [3] | [4]

CCC/C=C/C=O
inactive: [1] | [3] | [6]
active: [2] 27.7 µM

CCCC(=O)c1cc(O)c(O)cc1O
inactive: [1] | [2] | [3] | [4]

S=C(S)NCCNC(=S)S
inactive: [1] | [2] | [4]

CC(C)c1cccc(O)c1
inactive: [1] | [2] | [3] | [8]

COC(=O)Cc1cccc2ccccc12
active: [2] 66.5 µM | [5] 55.2 µM
inactive: [1] | [3] | [6]

O=C(O)Cc1cccc2ccccc12
active: [2] 69 µM
not listed: [8]
inactive: all other assays above

CCCc1ccccc1O
active: [5] 65.7 µM
not listed: [4] | [7]
inactive: all other assays above

CSc1nnc(C(C)(C)C)c(=O)[nH]1
inactive: [1] | [2] | [3] | [4] | [6]
